Hits are enriched below; roughly 11% of the tested compounds scored in any of these assays.
Pf growth 96h = Primary qHTS for delayed death inhibitors of the malarial parasite plastid, 96 hour incubation. P. falciparum luciferase reporter growth, 96 h. Potency, µM (highest dose often 28.7 µM), without a hit: at the top dose activity change, negative = inhibition, hits mostly inhibitors. actives 6.9% (n = 320,000). AID 504834, 2011; further: on the % scale 0 is the no-effect control and ±100 the full control effect
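Two-generation exposure (96 h) targets delayed-death phenotype. Reporter parasites carrying integrated firefly luciferase, in red cells at 2% hematocrit and 0.05% parasitemia final, kept at 37 C, 5% CO2; luminescence loss indicates inhibition.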
Pf growth 48h = Primary qHTS for delayed death inhibitors of the malarial parasite plastid, 48 hour incubation; P. falciparum luciferase growth in erythrocytes, 48 h; Potency, µM (titrated, usually from 28.7 µM), for the others: top-dose activity change, negative = inhibition, usual class: inhibitors; actives 5.9% (n = 310,000); further: on the % scale 0 is the no-effect control and ±100 the full control effect
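Growth was read as firefly luciferase luminescence after a 48 h, 37 C, 5% CO2 exposure of compounds to reporter-bearing P. falciparum cultures (0.1% parasitemia, 2% hematocrit final) in Albumax-supplemented RPMI 1640.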
NS1 function inh = qHTS Assay for Inhibitors of Influenza NS1 Protein Function. Potency, µM (highest dose often 46.1 µM), without a hit: at the highest dose activity, positive = more growth. actives 0.4% (n = 270,000); calls by dose curve; further: actives are rising curves; nearly all actives have a fitted effect of over 50% in size
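A cell-based growth assay was used: compounds that relieve NS1-induced slow growth of budding yeast raise OD600. Assay medium was yeast nitrogen base with ammonium sulphate and -URA supplement, pH 6.0, with 2% galactose.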
Sm TGR inh = qHTS Assay for the Inhibitors of Schistosoma Mansoni Peroxiredoxins | purified TGR, DTNB reduction, TNB absorbance 405 nm | AID 485364, 2010 | Potency, µM (top dose mostly 114 µM), inactives show at the top dose activity change, negative = inhibition, usual class: inhibitors | actives 3% (n = 360,000); further: on the % scale 0 is the no-effect control and ±100 the full control effect; nearly all actives have a fitted effect of over 60% in size
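TGR 20 nM + NADPH 100 uM (dispensed conc.), cpd preinc 15 min RT; start with NADPH (500 uM addition) then DTNB (15 mM addition). Kinetic TNB absorbance, 405 nm filter. Four-parameter Hill fit across titration.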
AMA1-RON2 inh = qHTS for Inhibitors of AMA1-RON; Towards Development of Antimalarial Drug Lead: Primary Screen; actives 0.2% (n = 360,000); Plasmodium falciparum AMA1 (3D7) - RON2 peptide interaction; AlphaScreen AMA1-biotinylated RON2 peptide binding; Potency, µM (top dose mostly 58.2 µM), for inactives: top-dose activity change, negative = inhibition, hits mostly inhibitors; AID 720542, 2013;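 further: 0% = vehicle wells and -100% = peptide control; nearly all actives have a fitted effect of over 45% in size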
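AMA1 (3D7) with his tag at 25 nM final met compounds first, then biotinylated RON2 peptide at 25 nM; detection used donor plus acceptor beads, 10 µg/mL apiece, read by AlphaScreen after 30 min at room temperature.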
The depositor's hits bear a star; [ ] = dose if it differs, or a comment. Unless noted, the call rests on the fitted dose curve; in most records, active means well fitted curve in the direction sought with a large enough effect; inconclusive means small, poorly fitted or top-dose-only effect, or another doubt; inactive means no such curve, though single readings can be large; an effect the other way counts as inactive or inconclusive. Potency means the concentration at half of the fitted maximal effect.

COc1ccc(NC(=O)CC2C(=O)N(c3ccccc3)C(=O)N2C2CCCCC2)cc1 (centres undefined) was read as Sm TGR inh 5%.
`Cc1cccn2c(=O)c(/C=C(\C#N)C(N)=O)c(N3CCN(Cc4ccc5c(c4)OCO5)CC3)nc12` gave Pf growth 96h 10µM*, Pf growth 48h 9.3µM*, NS1 function inh -1%, Sm TGR inh -1% and AMA1-RON2 inh -25%.
`Cc1cccc(OCC(=O)Nc2cc(C)c(C)cc2O)c1` gave Pf growth 96h -19%, Pf growth 48h 3.7µM*, NS1 function inh -39%, Sm TGR inh 0% and AMA1-RON2 inh -1%.
`O=C(O)c1ccc(NC(=S)NC(=O)c2cccc(COc3ccccc3)c2)cc1` gave Pf growth 96h inconclusive, Pf growth 48h 8%, NS1 function inh 4%, Sm TGR inh 25µM* and AMA1-RON2 inh 64%.
For COc1ccc(CC(=O)OCC(=O)c2c[nH]c3ccccc23)cc1 the results were Pf growth 96h -112%, Pf growth 48h 8.3µM*, Sm TGR inh -6% and AMA1-RON2 inh 5%.
CC(=O)n1cc(Nc2ccccc2C(=O)O)c2ccccc21 was read as Pf growth 96h 9%, Pf growth 48h -6%, NS1 function inh 5%, Sm TGR inh -12% and AMA1-RON2 inh 16%.
COc1cccc(C2=CC(c3cccc(OC)c3OC(F)F)n3nnnc3N2)c1 (centres undefined) was read as Pf growth 96h 233%, Pf growth 48h inconclusive, NS1 function inh 2%, Sm TGR inh -6% and AMA1-RON2 inh 8%.
`CCOC(=O)c1cnc2c(OC)cccc2c1NCc1cccnc1` gave Pf growth 96h -8%, Pf growth 48h 3%, NS1 function inh 3% and AMA1-RON2 inh 11%.
For NC(N)=NN=C1CCCCCCCCCCC1 the results were Pf growth 96h 3.7µM*, Pf growth 48h 10µM*, NS1 function inh 5%, Sm TGR inh 14% and AMA1-RON2 inh 12%.
For CC(C)NC(=O)CCn1ccc2cc(S(=O)(=O)N3CCCC3)ccc21 the results were Pf growth 96h -29%, Pf growth 48h 15%, NS1 function inh 3%, Sm TGR inh -24% and AMA1-RON2 inh 1%.
Cc1ccc2cc(C(c3nnnn3C3CCCC3)N(Cc3cccnc3)Cc3ccco3)c(=O)[nH]c2c1 (centres undefined) was read as Pf growth 96h -22%, Pf growth 48h 13µM*, NS1 function inh -14%, Sm TGR inh inconclusive and AMA1-RON2 inh -4%.
`CC1/C(=N/O)CC(c2ccccc2)NC1c1ccccc1` (centres undefined) gave Pf growth 96h inconclusive, NS1 function inh 3%, Sm TGR inh -31% and AMA1-RON2 inh -2%.
`COc1ccc(-c2cc(N)n(S(=O)(=O)c3c(F)c(F)c(F)c(F)c3F)n2)cc1OC` gave Pf growth 96h inconclusive, Pf growth 48h inconclusive, NS1 function inh -95%, Sm TGR inh 2.5µM* and AMA1-RON2 inh 16%.
`NC(=O)C1CCN(CC(=O)Nc2cccc(C(=O)Nc3cccc(C(F)(F)F)c3)c2)CC1` gave Pf growth 96h inconclusive, Pf growth 48h 1.2µM*, NS1 function inh -6%, Sm TGR inh -3% and AMA1-RON2 inh -10%.
Screening CCn1nc(C)c(Oc2ccccc2O)c1C returned Pf growth 96h 12µM*, Pf growth 48h -1%, NS1 function inh -4%, Sm TGR inh 6% and AMA1-RON2 inh 0%.
COC(=O)NC(=S)Nc1ccc(Oc2ccc(Cl)cc2Cl)c(Cl)c1 was read as Pf growth 96h 13µM*, Pf growth 48h inconclusive, NS1 function inh 11%, Sm TGR inh -1% and AMA1-RON2 inh 82%.
Screening Cc1ccc(CC2C(=O)N(c3ncccn3)C(=O)C2C)cc1 (centres undefined) returned Pf growth 96h 0.83µM*, NS1 function inh 5%, Sm TGR inh 0% and AMA1-RON2 inh 1%.
`Cn1c(=O)[nH]c(=O)c2c1nc(SCCO)n2Cc1ccccc1Cl` gave Pf growth 96h inconclusive, Pf growth 48h -26%, NS1 function inh 4%, Sm TGR inh 3% and AMA1-RON2 inh -22%.
`Cc1ccc(SCC(=O)NC2CC3CCC(C2)N3C)cc1` (centres undefined) gave Pf growth 96h -24%, Pf growth 48h 2%, NS1 function inh 8%, Sm TGR inh 8% and AMA1-RON2 inh 2%.
`CC(Sc1nc2cc(Cl)ccc2s1)C(=O)Nc1cccc(S(=O)(=O)N2CCOCC2)c1` (centres undefined) gave Pf growth 96h 13µM*, Pf growth 48h -22%, NS1 function inh inconclusive, Sm TGR inh 1% and AMA1-RON2 inh -8%.
Screening O=C(COC(=O)c1ccc(Br)cc1)NCc1ccccc1 returned Pf growth 96h -7%, Pf growth 48h 0%, NS1 function inh -1%, Sm TGR inh -6% and AMA1-RON2 inh 0%.
O=C(NCCNC(=O)c1ccccc1[N+](=O)[O-])c1ccccc1[N+](=O)[O-] was read as AMA1-RON2 inh -1%.
For Cc1ccc(OCC(=O)Nc2ccc(S(=O)(=O)N(C)C3CCN(C)CC3)cc2)c(C)c1 the results were Pf growth 96h inconclusive, Pf growth 48h 12µM*, NS1 function inh -8%, Sm TGR inh -3% and AMA1-RON2 inh -12%.
For COc1cccc(CNc2cc(CSc3ccc(Cl)cc3)nc(C)n2)c1 the results were Pf growth 96h inconclusive, NS1 function inh -81%, Sm TGR inh 2% and AMA1-RON2 inh 36%.
Screening CCCCCOc1ccc(C(O)C(CN2CCOCC2)c2ccccc2)cc1 (centres undefined) returned Pf growth 96h -4%, Pf growth 48h 2.6µM*, NS1 function inh -27%, Sm TGR inh -14% and AMA1-RON2 inh -5%.

Screening results from PubChem.
